# This excerpt belongs to a sample that is enriched for hits.
# Ba CapD inh: blocks the Bacillus anthracis CapD enzyme; purified CapD enzyme, fluorescence intensity read-out; hits give low values; 140,000 tested, 0.23% active; z-score (no concentration beside the values); in the data active means z-score mostly below about -2.9, no sharp cut-off; inactive means mostly above about -1.9
# The depositor's hits bear a star; ! = a repeat was not active.
SMILES,Ba CapD inh
O=C1CSC(=S)N1/N=C/c1cc(Br)cc(Br)c1O,12
CCN1C(=O)/C(=C/c2c(-c3ccccc3)[nH][nH]c2=O)C(=O)c2ccccc21,6.4
Cc1ccc(C(=O)O)cc1-n1c(C)ccc1C,-2
COc1ccc(C(=O)Nc2cc(C(C)=O)c(/C=C/N(C)C)oc2=O)cc1,-0.61
CCOc1ccc(N(CC(=O)N2CCN(c3ccccc3)CC2)S(=O)(=O)c2ccc(SC)cc2)cc1,-0.035
CCOC(=O)c1sc(COc2ccccc2OC)nc1C,-2.7*
CCCCN(CCCC)CCC(=O)NN1S(=O)(=O)c2ccccc2S1(=O)=O,-2.5
COc1ccc(N2C(=O)CCC2(C(N)=O)c2ccccc2)cc1 (configuration not stated),0.36
COC(=O)CNC(=O)c1ccccc1,0.05
S=c1[nH]c(=S)c2cnc(N3CCOCC3)nc2[nH]1,0.38
Oc1ccc(CN2CCOCC2)c2cccnc12,0.23
Cc1cccc(NC(=O)CN2N=C(c3ccccc3)CCC2=O)c1C,0.26
Cc1oc2c(c1C(=O)NCc1ccccc1)C(=O)c1ccccc1C2=O,-0.05
CCOC(=O)c1cnc(N2CCc3ccccc3C2)nc1N,-3.9*
NS(=O)(=O)c1ccc(-n2cccc2C=Nn2cnnc2)cc1,-1.8
O=C1/C(=C\O)CCc2occc21,-8.1*
O=C(O)c1ccc(-n2c(-c3ccccc3)cc3c2CCCC3)cc1,-0.13
Cc1occc1C(=O)Nc1ccc(C(=O)N2CCCCC2)cc1,-0.59
O=C(Nc1cccc(C(=O)c2ccccc2)c1)c1ccc([N+](=O)[O-])cc1,-0.51
CCOC(=O)c1nc(Nc2ccc(C(F)(F)F)cc2)c2ccccc2n1,0.64
O=C1OC(c2ccccc2)=N/C1=C\C=C\c1ccccc1,-0.44
Cn1cccc1/C=N/n1cnnc1,-5.5*
Cc1ccc(-c2cccc(=O)o2)cc1,-4*
CN1C(=O)C(=Cc2cccn2C(C)(C)C)C(=O)N(C)C1=S,0.2
Cc1ccccc1N1CCN(C(=O)OCC(C)Cl)CC1 (configuration not stated),0.4
SMILES,Ba CapD inh
Cc1cc(N2CCc3ccccc32)n2ncnc2n1,-4.7*
CCC(C)NC(=O)c1cc(-c2ccccc2)n[nH]1 (configuration not stated),-0.14
CCOC(=O)c1cc2ccccc2cc1O,-0.5
Cn1c(=O)c(-c2cc(-c3ccccc3C(=O)NN)n(-c3ccccc3)n2)c(O)c2ccccc21,-0.015
CCOC(=O)c1nc2ccccc2c(C)c1C,-0.98
Cc1nn(-c2ccccc2)c2c1C(c1cccnc1)C1=C(CC(C)(C)CC1=O)N2 (configuration not stated),81
O=C(O)c1ccc([N+](=O)[O-])c2c1NC(c1ccc([N+](=O)[O-])cc1)C1CC=CC21 (configuration not stated),-0.53
COc1ccc(Br)cc1/C=N/n1cnnc1,0.61
O=C(Nc1cccc(-n2cccc2)c1)c1cccc2c1OCCCO2,-0.43
Cc1ccc(N=C2NC(=O)/C(=C\c3ccc(-c4ccc(C(=O)O)cc4)o3)S2)cc1,4.4
COc1cc(/C=C2\SC(=S)N(C(C(=O)O)C(C)C)C2=O)cc(OC)c1O (configuration not stated),-0.36
O=c1[nH]c(=S)[nH]c(O)c1N=Nc1ccc(O)cc1,-3.9*
O=C(c1ccco1)N1CCN(S(=O)(=O)c2ccc3c(c2)CN(C(=O)C(F)(F)F)CC3)CC1,-0.13
CCc1nc(C)ccc1OCC(=O)O,-5*
CCN1C(=O)/C(=C\c2ccco2)C(C(=O)OC)=C1C,-0.87
CCOc1nc(S(=O)(=O)c2ccc(C)cc2)c(Cl)s1,-0.15
CC(=O)Nc1nc2ccccc2nc1Cl,-7.6*
COc1cc(CNc2ccccc2SC)ccc1O,7
ONc1nc2ccccc2nc1NO,-1.1
COc1ccc(Nc2nc(NCCCC(C)C)nc(OC)n2)c(OC)c1,0.45
CCN(CC)c1ccc(-n2nc3cc(C)c(N)cc3n2)cc1,60
CSc1ccc(N2C(=O)C=CC2=O)cc1,-0.58
CC(=O)N(C(C)=O)c1nc(-c2ccccc2)cn1/N=C/c1ccccc1,-7.1*
O=C(CC(SCc1ccco1)c1ccc(F)cc1)c1cccs1 (configuration not stated),-0.3
NC(CSCc1c(F)cccc1Cl)C(=O)O (configuration not stated),11
SMILES,Ba CapD inh
CCOC(=O)C1=C(C)NC(C)=C(C(=O)OCC)C1c1ccc(OC(=O)c2oc3ccccc3c2C)c(OC)c1,2.6
CCOc1cc(Br)c(Br)c(/C=C2\SC(=S)N(CC(=O)O)C2=O)c1O,-3.8*
O=C1S/C(=C\c2ccco2)C(=O)N1c1ccccc1,-2.4*
O=C1Nc2ccc(Br)cc2C1=Nc1ccc(Cl)cc1,0.5
COC(=O)C(=C/C=C/c1cccs1)C(=O)OC,-3.2
O=C(CSc1cn(Cc2ccccc2)c2ccccc12)N1CCCC1,0.055
O=C(O)Cn1ncc2c1-c1ccoc1CC2,-1.4
Cc1c(C(=O)N(C)Cc2ccccc2)sc2nc3n(c(=O)c12)CCCC3,-0.38
CCOC(=O)c1nc2ccccc2n(C(C)=O)c1=O,-6.6*
CCc1ccc(C2=CC(=O)C=CC2=O)cc1,-0.42
O=C(NCc1ccco1)c1ccc(Cn2c(=S)[nH]c3ccc(Br)cc3c2=O)cc1,0.26
N#CC(C(=O)Nc1ccccc1)C(=O)c1cccs1 (configuration not stated),-1.5
O=C1CN(c2cc(Cl)cc(Cl)c2)C(=O)CN1/N=C/c1cccnc1,-0.81
O=C1C(=O)N(CCO)C(c2ccccc2)/C1=C(/O)c1ccc(Br)cc1 (configuration not stated),-0.015
OCCn1c(-c2ccccc2)nc2ccccc21,2.4
O=C(O)CCCc1ccc2c(c1)OCO2,-0.58
CC(CCCC(C)(C)O)CC1OCC(C)O1 (configuration not stated),-0.07
Cc1ccc(OCC(=O)O)c(C)c1,-0.085
CCNC(=O)N1CCc2nc3ccncc3cc2C1,-0.17
Oc1c(C(c2ccccc2)N2CCOCC2)ccc2cccnc12 (configuration not stated),-0.8
NC(=O)c1cc(-c2ccc3c(c2)OCO3)no1,-0.57
O=C(O)c1ccc(NC2OC(CO)C(O)C2O)cc1 (configuration not stated),-6.5*
N#Cc1cn(Cc2ccccc2)c2ccccc12,-0.23
c1ccc2c(c1)Oc1ccccc1C2N1CCOCC1,0.35
Cc1ccccc1N1CCN(C(=O)OCCCCc2ccc([N+](=O)[O-])cc2)CC1,0.26
CCCc1ccc(C(=O)Nc2cccnc2Oc2ccc(C(C)(C)C)cc2)cc1,0.2
COC(=O)CN1C(=O)COc2cc(S(=O)(=O)NCc3ccc(Cl)cc3)ccc21,1.1
COc1ccccc1-c1c(C)nn2c(N3CCc4ccccc43)cc(C)nc12,3.2
CC[C@H](C)C(=O)O[C@H]1CCC=C2C=C[C@H](C)C(CCC3C[C@@H](O)CC(=O)O3)[C@H]21 (some centres not stated),-0.43
CCC1CCCCN1C(=O)CSCc1ccc(Cl)cc1 (configuration not stated),0.29

# Source: PubChem BioAssay
